# Measured values published in PubChem BioAssay.
# Active and inactive are the calls of the source.
# Tests used:
# [1] = test system: Plasmodium falciparum Sir2 (PF13_0152, Sir2A); test: Plasmodium falciparum Sir2A binding compounds – biochemical, small-molecule microarray, 635 nm fluorescence, primary screen (AID 1098); conditions: fluorescence 635 nm, higher = more signal;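 further: score merges spot fluorescence intensity with its signal-to-noise ratio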
# [2] = probe aDKK1 binding to arrayed compounds – biochemical, biotinylated probe, 635/667 nm fluorescence, primary screen (AID 1099); conditions: small-molecule microarray, higher = more signal;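 further: score merges 667nm spot fluorescence with signal to noise across triplicate slides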
# [3] = probe aCHRDL2 binding to arrayed compounds – biochemical, biotinylated probe, 635/667 nm fluorescence, primary screen (AID 1100); conditions: small-molecule microarray, higher = more signal
# [4] = change in splice reporter luminescence, either direction, cell-based, HEK293, spliceosome inhibition project, primary screen (AID 1101); conditions: HEK293 splicing luciferase reporter, 24 h, higher = more signal, called active from +8 up or from −8 down;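 further: HEK293 cells carrying a splicing-competent luciferase reporter gene; test concentration not given here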
# [5] = biological target: Fibroblast growth factor 10 (Homo sapiens) (UniProt O15520); test: compounds binding fibroblast growth factor 10 – biochemical, small-molecule microarray, 635 nm fluorescence, primary screen (AID 1102); conditions: FGF10 binding, fluorescence 635 nm, higher = more signal
# [6] = test system: glycogen synthase kinase-3 (GSK3A per assay name; protocol says GSK3B); test: compounds binding glycogen synthase kinase-3 – biochemical, small-molecule microarray, 635 nm fluorescence, GSK3A, primary screen (AID 1103); conditions: fluorescence 635 nm, higher = more signal; further: the record names both GSK3A and GSK3B
# [7] = biological target: Epidermal growth factor receptor (Homo sapiens) (UniProt P00533); test: compounds binding epidermal growth factor receptor – biochemical, small-molecule microarray, 635 nm fluorescence, primary screen (AID 1104); conditions: EGFR binding, higher = more signal;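 further: score merges 667 nm emission intensity with spot signal to noise over triplicate slides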
# [8] = biological target: Follistatin-related protein 3 (Homo sapiens) (UniProt O95633); test: compounds binding follistatin-related protein 3 – biochemical, small-molecule microarray, 635 nm fluorescence, primary screen (AID 1105); conditions: FSTL3 binding, higher = more signal;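 further: score merges emission near 667 nm and signal to noise per printed spot across three slides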
# [9] = biological target: Dickkopf-related protein 1 (Homo sapiens) (UniProt O94907); test: small molecules binding DKK1 protein – biochemical, small-molecule microarray, 635 nm fluorescence scan, primary screen (AID 1106); conditions: higher = more signal;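 further: score merges emission near 667 nm with signal to noise over three replicate slides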
# [10] = test system: Inhibin beta A chain (activin A); test: small molecules binding activin A – biochemical, small-molecule microarray, 635 nm fluorescence scan, primary screen (AID 1107); conditions: INHBA, higher = more signal;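 further: mouse activin A protein probed at 4.33 µg/mL on printed slides; score merges bound-protein fluorescence near 667 nm with spot signal-to-noise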
# [11] = test system: Human papillomavirus type 1a protein E7 (residues 44-93); test: small molecules binding HPV E7 44-93 – biochemical, small-molecule microarray, residues 44-93, 635 nm fluorescence, primary screen (AID 1108); conditions: fluorescence 635 nm, higher = more signal;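 further: E7 fragment applied at 1 µg/mL in TBST for 1 h at 4 C; score combines spot fluorescence with its signal to noise ratio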
# [12] = hepatitis C replication reporter changes, two-sided – Huh7 cells, luciferase reporter, HCV replication inhibitor project, primary screen (AID 1109); conditions: Huh7 HCV replicon luciferase reporter, 48 h; higher = more signal;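 further: huh7 hepatoma cells harbouring a luciferase neomycin HCV replicon reporter; luciferase luminescence as measure of HCV replicon replication; test concentration not given here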
# [13] = biological target: Left-right determination factor 2 (Homo sapiens) (UniProt O00292); test: small molecules binding LEFTY2 protein – biochemical, small-molecule microarray, 635 nm fluorescence scan, primary screen (AID 1110); conditions: higher = more signal
# [14] = biological target: Calmodulin-1 (Homo sapiens) (UniProt P0DP23); test: small molecules binding calmodulin-1 with EGTA – biochemical, small-molecule microarray, Cy5-labelled CALM1, profiling panel (AID 1111); conditions: Cy5-CALM1 binding fluorescence, higher = more signal;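 further: labelled calmodulin applied in Tris saline Tween buffer holding calcium plus EGTA and DTT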
# [15] = biological target: Calmodulin-1 (Homo sapiens) (UniProt P0DP23); test: small molecules binding Ca-loaded calmodulin-1 – biochemical, small-molecule microarray, Cy5-labelled CALM1, plus calcium, artefact control for SMM control-protein annotation, profiling panel (AID 1112); conditions: Cy5-CALM1 binding fluorescence, higher = more signal;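 further: score merges spot fluorescence with signal to noise from triplicate slides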
# [16] = probe aWnt5a binding to arrayed compounds – biochemical, biotinylated probe, 635/667 nm fluorescence, primary screen (AID 1113); conditions: small-molecule microarray, higher = more signal;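 further: score merges 667 nm fluorescence intensity with signal-to-noise per printed feature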
# [17] = probe aShh binding to arrayed compounds – biochemical, biotinylated probe, 635/667 nm fluorescence, primary screen (AID 1114); conditions: small-molecule microarray, higher = more signal;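 further: probe is biotin-labelled aShh protein from a stem cell growth factor screen; measures binding of labelled protein to compounds printed on the slide; score merges feature fluorescence at 667 nm with signal-to-noise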
# [18] = probe aNog binding to arrayed compounds – biochemical, biotinylated probe, 635/667 nm fluorescence, primary screen (AID 1115); conditions: small-molecule microarray, higher = more signal;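 further: probe is biotinylated aNog protein used at 0.15 µg/mL for 1 h at 4 C; z-score combines 667 nm fluorescence of each spot with its signal to noise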
# [19] = biological target: Torsin-1A-interacting protein 1 (Homo sapiens) (UniProt Q5JTV8); test: compound microarray binding of lysate hLAP1 – cell lysate, small-molecule microarray, COS7 lysate, 635/667 nm fluorescence, primary screen (AID 1116); conditions: 635 nm fluorescence, higher = more signal
# [20] = biological target: Alpha-bungarotoxin (Bungarus multicinctus) (UniProt P60615); test: compounds binding labelled alpha-BTX control protein – biochemical, small-molecule microarray, Alexa647 label, 635/667 nm fluorescence, artefact control for SMM control protein annotation, profiling panel (AID 1117); conditions: alpha-BTX-A647 binding fluorescence, higher = more signal
# Sequence of Alpha-bungarotoxin (Bungarus multicinctus) (P60615 whole entry, looked up): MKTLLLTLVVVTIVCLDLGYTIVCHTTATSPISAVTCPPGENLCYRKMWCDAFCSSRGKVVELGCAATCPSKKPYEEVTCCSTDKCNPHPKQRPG
# Sequence of Torsin-1A-interacting protein 1 (Homo sapiens) (Q5JTV8 whole entry, looked up): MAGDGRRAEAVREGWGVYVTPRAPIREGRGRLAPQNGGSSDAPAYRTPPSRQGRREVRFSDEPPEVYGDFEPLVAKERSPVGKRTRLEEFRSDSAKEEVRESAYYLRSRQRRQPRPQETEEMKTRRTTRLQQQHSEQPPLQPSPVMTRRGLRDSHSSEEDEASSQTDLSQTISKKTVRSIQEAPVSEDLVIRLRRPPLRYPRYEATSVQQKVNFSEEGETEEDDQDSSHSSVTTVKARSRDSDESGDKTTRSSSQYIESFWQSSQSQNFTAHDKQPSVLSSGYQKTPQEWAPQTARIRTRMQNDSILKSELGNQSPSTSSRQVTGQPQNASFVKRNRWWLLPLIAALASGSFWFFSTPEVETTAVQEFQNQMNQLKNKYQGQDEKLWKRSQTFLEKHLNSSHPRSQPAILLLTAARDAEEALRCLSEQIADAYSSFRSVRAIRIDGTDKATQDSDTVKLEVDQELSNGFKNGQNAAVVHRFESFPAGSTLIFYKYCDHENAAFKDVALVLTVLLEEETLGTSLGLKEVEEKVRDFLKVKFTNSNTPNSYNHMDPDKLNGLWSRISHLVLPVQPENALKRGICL
# Sequence of Fibroblast growth factor 10 (Homo sapiens) (O15520 whole entry, looked up): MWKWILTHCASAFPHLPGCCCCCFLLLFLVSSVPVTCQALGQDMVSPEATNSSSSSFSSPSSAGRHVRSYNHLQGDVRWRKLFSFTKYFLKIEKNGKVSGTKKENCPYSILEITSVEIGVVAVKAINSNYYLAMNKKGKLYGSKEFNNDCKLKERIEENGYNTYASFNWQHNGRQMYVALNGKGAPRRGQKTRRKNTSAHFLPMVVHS
# Sequence of Epidermal growth factor receptor (Homo sapiens) (P00533 whole entry, looked up): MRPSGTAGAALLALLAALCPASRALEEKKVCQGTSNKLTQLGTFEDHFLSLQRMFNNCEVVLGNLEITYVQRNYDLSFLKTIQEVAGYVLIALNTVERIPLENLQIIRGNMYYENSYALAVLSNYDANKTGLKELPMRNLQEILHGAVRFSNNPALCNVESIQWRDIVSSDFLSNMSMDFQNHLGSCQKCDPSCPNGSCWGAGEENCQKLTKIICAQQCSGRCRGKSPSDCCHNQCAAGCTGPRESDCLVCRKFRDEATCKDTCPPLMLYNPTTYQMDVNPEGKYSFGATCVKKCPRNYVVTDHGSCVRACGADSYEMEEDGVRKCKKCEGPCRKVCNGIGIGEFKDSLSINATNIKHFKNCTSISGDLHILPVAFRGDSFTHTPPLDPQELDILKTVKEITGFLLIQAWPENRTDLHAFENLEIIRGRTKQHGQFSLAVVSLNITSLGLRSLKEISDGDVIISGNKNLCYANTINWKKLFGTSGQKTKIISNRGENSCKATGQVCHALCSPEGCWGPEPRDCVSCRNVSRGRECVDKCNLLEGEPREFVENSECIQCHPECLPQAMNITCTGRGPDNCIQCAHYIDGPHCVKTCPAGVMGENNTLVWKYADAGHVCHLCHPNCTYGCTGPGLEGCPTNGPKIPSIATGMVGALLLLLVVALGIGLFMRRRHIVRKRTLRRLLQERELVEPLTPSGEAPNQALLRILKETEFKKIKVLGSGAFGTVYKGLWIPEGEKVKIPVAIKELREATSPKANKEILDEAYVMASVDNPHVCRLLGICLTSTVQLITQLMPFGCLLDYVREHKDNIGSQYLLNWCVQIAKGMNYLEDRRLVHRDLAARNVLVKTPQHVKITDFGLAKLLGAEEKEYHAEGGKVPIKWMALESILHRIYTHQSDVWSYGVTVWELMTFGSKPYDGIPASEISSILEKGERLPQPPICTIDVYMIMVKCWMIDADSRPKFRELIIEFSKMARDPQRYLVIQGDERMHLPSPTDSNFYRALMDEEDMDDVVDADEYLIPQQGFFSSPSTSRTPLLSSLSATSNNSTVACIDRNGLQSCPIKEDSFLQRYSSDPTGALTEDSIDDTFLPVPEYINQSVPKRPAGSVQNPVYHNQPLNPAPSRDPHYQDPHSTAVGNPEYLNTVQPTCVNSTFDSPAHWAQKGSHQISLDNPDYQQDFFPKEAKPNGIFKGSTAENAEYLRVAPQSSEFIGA
# Sequence of Dickkopf-related protein 1 (Homo sapiens) (O94907 whole entry, looked up): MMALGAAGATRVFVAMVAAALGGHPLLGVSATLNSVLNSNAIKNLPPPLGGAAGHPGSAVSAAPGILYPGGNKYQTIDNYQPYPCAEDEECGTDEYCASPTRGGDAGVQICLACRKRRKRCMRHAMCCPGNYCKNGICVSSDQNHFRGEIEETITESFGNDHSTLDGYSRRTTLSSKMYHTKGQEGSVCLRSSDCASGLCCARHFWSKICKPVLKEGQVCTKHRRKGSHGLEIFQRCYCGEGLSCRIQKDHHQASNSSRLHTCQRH
# Sequence of Follistatin-related protein 3 (Homo sapiens) (O95633 whole entry, looked up): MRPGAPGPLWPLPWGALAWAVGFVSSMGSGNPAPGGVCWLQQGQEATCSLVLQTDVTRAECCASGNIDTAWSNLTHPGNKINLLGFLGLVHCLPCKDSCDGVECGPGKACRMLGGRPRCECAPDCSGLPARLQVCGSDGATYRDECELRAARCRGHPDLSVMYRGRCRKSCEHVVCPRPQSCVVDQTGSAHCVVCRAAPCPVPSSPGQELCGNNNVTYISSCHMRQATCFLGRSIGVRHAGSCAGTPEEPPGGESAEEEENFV
# Sequence of Left-right determination factor 2 (Homo sapiens) (O00292 whole entry, looked up): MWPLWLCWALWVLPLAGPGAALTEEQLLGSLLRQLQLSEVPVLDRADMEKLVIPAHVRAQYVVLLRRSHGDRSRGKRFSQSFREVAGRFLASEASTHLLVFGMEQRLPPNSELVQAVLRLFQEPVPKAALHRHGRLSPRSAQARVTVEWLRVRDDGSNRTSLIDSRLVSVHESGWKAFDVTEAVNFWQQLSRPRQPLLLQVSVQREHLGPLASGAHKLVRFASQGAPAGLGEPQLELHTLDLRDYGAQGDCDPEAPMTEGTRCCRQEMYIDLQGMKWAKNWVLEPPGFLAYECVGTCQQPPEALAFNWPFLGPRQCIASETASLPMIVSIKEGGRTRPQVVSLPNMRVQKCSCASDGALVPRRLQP
SMILES,composite z-score [1],composite z-score [2],composite z-score [3],z-score [4],composite z-score [5],composite z-score [6],composite z-score [7],composite z-score [8],composite z-score [9],composite z-score [10],composite z-score [11],z-score [12],composite z-score [13],composite z-score [14],composite z-score [15],composite z-score [16],composite z-score [17],composite z-score [18],composite z-score [19],composite z-score [20]
CN1C(=O)C2C=CC(C(O)C3CCCCC3)N(Nc3ccc([N+](=O)[O-])cc3[N+](=O)[O-])C2C1=O (stereo not given),0.912,0.778,0.906,1.84 (inactive),0.911,0.323,0.374,1.29,-0.33,0.738,1.28,-0.613,0.0511,1.42,0.377,-0.0472,0.13,1.59,1.28,1.34
COC(=O)C=C(CC(O)c1cccc(Cl)c1)OC (stereo not given),-0.02,1.5,0.48,-1.12 (inactive),0.182,-0.134,-0.485,-0.374,-0.186,1.14,-0.734,-0.923,-0.17,1.27,1.01,0.23,0.506,1.93,1.99,1.51
NC(=O)[C@@H]1[C@H]2C(=O)O[C@H](c3ccccc3)[C@H](c3ccccc3)N2[C@H](c2ccc(O)cc2)[C@@]12C(=O)Nc1ccc(C#CC3(O)CCCCCC3)cc12,0.61,-0.127,0.523,0.0171 (inactive),-0.177,-1.05,-0.497,-0.846,-0.193,-0.257,0.124,-0.293,-0.0941,-0.363,0.555,-0.202,0.0684,0.179,1.59,-0.115
CC(C)(C)OC(=O)CC[C@@]1(C(N)=O)N=C(c2ccc(OCCCO)cc2)O[C@@H]1c1ccccc1,1.19,0.307,0.666,-0.0742 (inactive),0.958,1.15,-0.467,0.0089,-0.534,0.557,1.38,0.14,-0.289,0.31,-0.216,-0.0512,-0.419,-0.534,1.2,0.646
O=C1OCCC/C=C\[C@H]2OC34C=CCN(c5ccc6ccccc6c5)C(=O)[C@H]3N(CCCCCCO)C(=O)[C@@H]4C12 (stereo not given in full),1.35,-0.234,0.711,-1.39 (inactive),-0.873,-0.525,0.102,0.0824,-1.71,0.998,-1.45,-0.625,-0.955,-0.761,-0.384,-0.176,-0.179,-0.388,2.93,-0.182
COCCOC(=O)N1C(=O)[C@@]2(c3cc(C#Cc4ccc(OC)cc4)ccc31)[C@H](c1ccccc1OCCO)N1[C@H](c3ccccc3)[C@H](c3ccccc3)OC(=O)[C@H]1[C@@H]2C(=O)N1CCN(c2ncccn2)CC1,0.864,-0.0148,0.116,-0.0173 (inactive),0.743,0.806,0.339,0.369,0.27,0.345,1.18,-1.49,0.278,0.694,0.805,-0.118,0.13,0.121,0.949,0.876
